Most compounds without a hit are left out; they make up all but 19% or so of the library.
Gal4-VP16 FLuc: counter-screen for ROR gamma inhibitors: Gal4-VP16 reporter | Drosophila S2 Gal4-VP16 UAS-luciferase, luminescence, 20 h | Potency, µM (doses to about 53.6 µM), without a hit: at the highest dose activity, negative = inhibition, most hits filed as inhibitors | 310,000 tested, 3.5% active | AID 2546;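 further: Gal4-VP16 expression switched on by copper sulfate through the metallothionein promoter; nearly all actives have a fitted effect of over 50% in size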
DT40 TDP1 CPT: DT40-hTDP1 cell growth loss with CPT; chicken DT40 Tdp1-/-;hTDP1 cells + 20 nM CPT, ATP luminescence, 48 h; 420,000 tested, 12% active; Potency, µM (titrated, usually from 46.2 µM), for inactives: top-dose activity change, negative = growth inhibition, most hits filed as inhibitors; further: nearly all actives have a fitted effect of over 55% in size
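Cell growth measured by CellTiter-Glo luminescence after a minimum 48 h, 37 C compound exposure with 20 nM CPT in Tdp1-knockout DT40 cells stably expressing hTDP1, seeded 400/well; qHTS titration format.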
RORg inh: ROR gamma (mouse) transcription inhibition | P51450 | Drosophila S2 Gal4-RORgamma UAS-luciferase reporter, 20 h | Potency, µM (top dose mostly 53.6 µM), without a hit: at the top dose activity change, negative = inhibition, most hits filed as inhibitors | 310,000 tested, 5.4% active | AID 2551; further: nearly all actives have a fitted effect of over 60% in size
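Compounds are pin-transferred onto Drosophila Schneider cells expressing a copper-inducible Gal4–ROR gamma transactivation domain fusion. After 1 hr, copper sulfate is added to 700 uM final; luciferase is read 20 hr later.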
TDP1 inh: inhibitors of human tyrosyl-DNA phosphodiesterase TDP1 | recombinant TDP1, AlphaScreen DNA substrate cleavage | AID 485290 | Potency, µM (top dose mostly 130 µM), without a hit: at the highest dose activity change, negative = inhibition, actives largely listed as inhibitors | 350,000 tested, 0.28% active; further: nearly all actives have a fitted effect of over 40% in size
Target sequence (Q9NUW8 whole entry, looked up): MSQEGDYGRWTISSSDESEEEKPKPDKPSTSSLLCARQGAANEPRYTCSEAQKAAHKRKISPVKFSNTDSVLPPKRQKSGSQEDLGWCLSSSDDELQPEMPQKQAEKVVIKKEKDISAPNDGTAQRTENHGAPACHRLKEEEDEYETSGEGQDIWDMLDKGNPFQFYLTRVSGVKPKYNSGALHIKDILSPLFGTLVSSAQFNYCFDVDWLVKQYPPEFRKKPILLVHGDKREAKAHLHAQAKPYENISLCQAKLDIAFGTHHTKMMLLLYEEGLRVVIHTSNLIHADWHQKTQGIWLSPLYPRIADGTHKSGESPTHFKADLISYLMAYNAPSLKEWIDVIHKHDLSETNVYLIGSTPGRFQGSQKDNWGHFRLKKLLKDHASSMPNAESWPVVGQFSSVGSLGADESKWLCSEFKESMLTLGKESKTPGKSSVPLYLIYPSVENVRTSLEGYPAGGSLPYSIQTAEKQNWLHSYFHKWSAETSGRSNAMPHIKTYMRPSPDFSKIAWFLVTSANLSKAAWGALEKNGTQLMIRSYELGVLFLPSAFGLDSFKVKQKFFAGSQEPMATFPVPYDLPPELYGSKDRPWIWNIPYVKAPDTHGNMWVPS
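Tdp1 1 nM final; 15 min RT w/ cpd; substrate 15 nM, 5 min; beads 10 ug/ml, 10 min; AlphaScreen read. Neg ctrl: no enzyme.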
TDP1 cell noCPT: qHTS for Inhibitors of human tyrosyl-DNA phosphodiesterase 1 (TDP1): qHTS in cells in absence of CPT; Potency, µM (doses to about 46.2 µM), without a hit: at the highest dose activity change, negative = growth inhibition, usual class: inhibitors; DT40 Tdp1-/- hTDP1 cells, no CPT, ATP luminescence, 48 h; 420,000 tested, 15% active; further: nearly all actives have a fitted effect of over 55% in size
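Camptothecin absent (DMSO only). Human TDP1-complemented DT40 knockout cells, 400 cells/well, 37 °C for minimum 48 hr; ATP measured via CellTiter-Glo, 30 min dark incubation, luminescence.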
* marks the source's active call; other numbers are inactive results; ? = inconclusive; · = no result given; [ ] = another dose, or the depositor's remark. The call rests on the fitted dose curve; in most records, active means well fitted curve in the direction sought with a large enough effect; inconclusive means small, poorly fitted or top-dose-only effect, or another doubt; inactive means no such curve, though single readings can be large; an effect the other way counts as inactive or inconclusive. On the % scale 0 is the no-effect control and ±100 the full control effect; potency means the concentration at half of the fitted maximal effect.

SMILES	Gal4-VP16 FLuc	DT40 TDP1 CPT	RORg inh	TDP1 inh	TDP1 cell noCPT
COc1cc(NC(=O)c2nccnc2N)cc(C(=O)Nc2cccc(C(F)(F)F)c2)c1	0.9%	?	-9.7%	0.0%	?
COc1cc(F)ccc1-c1csc(C(C)(O)c2ccccc2)n1 (stereo not given)	·	?	·	·	18.4µM*
CS(=O)(=O)Oc1ccc2c(c1)O/C(=C\c1cccc([N+](=O)[O-])c1)C2=O	-8.1%	-3.9%	6.7%	·	-12.1%
Cc1ccc(C)c(-n2nnc(C(=O)Nc3ccc(Br)cc3)c2C)c1	·	10.3µM*	·	2.9%	5.17µM*
O=C(N/N=C/c1cc(Br)cc([N+](=O)[O-])c1O)c1ccc(NC(=O)c2ccc(F)cc2)cc1	11.2µM*	23.1µM*	8.91µM*	?	14.6µM*
CCOC(=O)C1CCN(c2ncnc3c2nnn3Cc2ccccc2Cl)CC1	-18.0%	-10.8%	5.5%	2.4%	-29.0%
CCN(CC)S(=O)(=O)N1CCC(C(=O)NCCC2=CCCCC2)CC1	3.7%	?	10.5%	4.6%	?
CC(C)(C)c1cc(NS(=O)(=O)c2cccs2)no1	·	5.7%	·	3.1%	6.9%
Oc1csc(Cc2nc(-c3ccc(-c4ccccc4)cc3)cs2)n1	-2.7%	1.4%	?	3.4%	0.6%
CC(O)(c1cccc(F)c1)c1nc(-c2cccc(C(F)(F)F)c2)cs1 (stereo not given)	·	29.1µM*	·	·	?
Cc1cc(C)c(S(=O)(=O)Oc2ccccc2[N+](=O)[O-])c(C)c1	·	20.6µM*	·	·	18.4µM*
COC(=O)c1ccc2nc(-c3ccc(C)cc3)c(Cc3ccsc3)n2c1	·	18.4µM*	·	·	20.6µM*
CCOC(=O)C1(C)Oc2ccccc2C(C(=O)OC)=C1C(=O)OC (stereo not given)	0.8%	?	10.3%	-0.6%[56.1 µM]	16.4µM*
COc1ccccc1NC(=O)c1cnn(-c2ccccc2)c1-n1cccc1	·	18.4µM*	·	-5.1%	18.4µM*
O=C(NCC1CCCO1)c1cccc(Oc2ccc([N+](=O)[O-])cc2Cl)c1 (stereo not given)	-29.1%	?	17.0%	3.1%	20.6µM*
O=C(Nc1ccc(OCC(=O)N2CCOCC2)cc1)c1ccccc1Cl	7.94µM*	-10.6%	11.2µM*	2.6%	1.4%
COc1ccc(C(=O)N2CCCC(Nc3ccc(C(C)C)cc3)C2)c(OC)n1 (stereo not given)	3.0%	?	-7.2%	7.9%	23.1µM*
CC(C)(C)C(=O)Nc1nc2c(s1)CN(Cc1ccccc1)CC2	0.2%	?	9.5%	9.2%	18.4µM*
CCC(=O)Nc1ccc(NC(=O)CCc2ccccc2)cn1	-0.1%	0.9%	23.6%[1.91 µM]	·	-1.6%
COc1ccc(CNc2nc(SCc3cc(=O)n4cc(Cl)ccc4n3)nc3ccccc23)cc1	-21.9%	13µM*	-78.9%	5.5%	20.6µM*
O=C(COC(=O)c1ccc(S(=O)(=O)NCc2ccco2)cc1)NCc1ccccc1	·	-5.2%	·	-15.4%	-11.6%
Cc1ccc(N=C2N=C(N)c3ccccc32)c(C)c1	-7.9%[0.365 µM]	-24.3%	-27.2%	0.0%	-21.2%
Cn1cccc1C(=O)N1CCC2(CCCN(c3ncccn3)C2)CC1	-15.1%	?	-15.1%	·	0.651µM*
CCOC(=O)N1CCN(S(=O)(=O)c2ccc(Br)s2)CC1	-10.8%	?	?	5.2%	13µM*
CCCCNc1c(-c2cccc(-c3ccc(OC)cc3)c2)nc2cc(C)ccn12	·	16.4µM*	·	6.8%	18.4µM*
Cc1cccc(Nc2nc(N3CCCC3)nc(N3CCCC3)n2)c1	0.9%	?	-10.6%	-0.7%	-29.7%
CC(NC(=O)CNC(=O)C1CCCCC1)c1ccc(S(N)(=O)=O)cc1 (stereo not given)	-2.3%	6.9%	-14.6%	0.9%	-9.2%
Oc1ccccc1OCCOc1ccccc1OCCOc1ccccc1O	-8.8%	?	36.4%	5.8%	20.6µM*
CC(=O)c1cccc(NC(=O)CN2C(=O)COc3ccc(Cl)cc32)c1	-2.1%	-17.7%	8.9%	1.1%	3.7%
O=C(COC(=O)c1ccco1)NCc1ccc(Cl)cc1Cl	·	0.7%	·	-8.4%	-3.5%

Source: PubChem (National Center for Advancing Translational Sciences (NCATS))
